Hits are enriched below; roughly 19% of the tested compounds scored in any of these assays.
DT40 TDP1 no CPT = qHTS for Inhibitors of human tyrosyl-DNA phosphodiesterase 1 (TDP1): qHTS in cells in absence of CPT; DT40 Tdp1-/- hTDP1 cells, no CPT, ATP luminescence, 48 h; Potency, µM (titrated, usually from 46.2 µM), usual class: inhibitors; hit rate 15% among 420,000; note: nearly all actives have a fitted effect of over 55% in size
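Compound effects on proliferation are scored in DT40 Tdp1-/-;hTDP1 cells in the absence of CPT. ATP levels (CellTiter-Glo luminescence) are recorded after a ≥48 hr, 37 °C incubation.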
IL1B secr inh = inflammasome signaling inhibition, IL-1 beta readout; THP-1 LPS/ATP IL-1B secretion, AlphaLISA, 16 h; stronger effect = lower value; activity change, % at 57.5 µM; hit rate 4.7% among 360,000; AID 743279; in the data active = activity change below about -50%; inconclusive = mostly about -30% to -49%
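Secreted IL-1B measured by AlphaLISA bead assay after 16 h compound exposure of THP-1 cells; compounds (final up to 57.5 uM) added 1 h before LPS (250 ng/mL) and ATP (1.25 mM) stimulation; lower signal means less secretion.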
DT40 TDP1 CPT = growth inhibition of DT40 Tdp1-/-;hTDP1 cells with camptothecin (screen for TDP1 inhibitors); chicken DT40 Tdp1-/-;hTDP1 cells + 20 nM CPT, ATP luminescence, 48 h; AID 686979; hit rate 12% among 420,000; Potency, µM (top dose mostly 46.2 µM), actives largely listed as inhibitors; note: nearly all actives have a fitted effect of over 55% in size
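Cell growth measured by CellTiter-Glo luminescence after a minimum 48 h, 37 C compound exposure with 20 nM CPT in Tdp1-knockout DT40 cells stably expressing hTDP1, seeded 400/well; qHTS titration format.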
HT1080 IDH1KD tx = HT-1080 IDH1 knockdown cell toxicity (counter line); HT-1080 IDH1 knockdown viability, ATP luminescence, 48 h; Potency, µM (top dose mostly 46.1 µM), usual class: cytotoxic; hit rate 2% among 360,000; AID 686971
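Viability of IDH1-knockdown HT-1080 fibrosarcoma cells was assessed by CellTiter-Glo after 48 h at 37 °C with titrated compound; concentration-effect curves were classified by fit quality and response size.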
ELG1 repair inh = inhibitors of ELG1-dependent DNA repair in HEK293T cells. HEK293T ELG1-luciferase reporter, luminescence, 16 h; DNA damage induced by 5-fluorouridine. Potency, µM (highest dose often 46.1 µM), most hits filed as inhibitors. hit rate 2.3% among 330,000. AID 504467; note: nearly all actives have a fitted effect of over 55% in size
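In this reporter screen, reduction of luminescence relative to DMSO vehicle indicated activity. Compounds and 5-fluorouridine were added together to 2,000 cells per well, incubated for 16 hr at 37 °C, then developed with ONE-Glo.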
HT1080-NT tox = kills 2HG-producing HT-1080-NT fibrosarcoma cells | hit rate 1.6% among 360,000 | HT-1080-NT fibrosarcoma viability, CellTiter-Glo ATP luminescence, 48 h | Potency, µM (top dose mostly 46.1 µM), usual class: cytotoxic;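 note: NT is the 2HG producing partner of a matched IDH1 knockdown line; nearly all actives have a fitted effect of over 55% in size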
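750 cells/well, RPMI + 5% FBS; 2 h settle, compound pin-transfer, 48 h at 37 degrees C. CellTiter-Glo 10 min RT, luminescence. Normalized to DMSO and media-only wells.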
Numbers stand for hits; – = inactive; ? = inconclusive; · = not tested or not shown; [ ] = another dose, or the depositor's remark. Unless noted, calls come from the whole dose curve; as a rule, active = well fitted curve in the direction sought with a large enough effect; inconclusive = small, poorly fitted or top-dose-only effect, or another doubt; inactive = no such curve, though single readings can be large; an effect the other way counts as inactive or inconclusive.

SMILES	DT40 TDP1 no CPT	IL1B secr inh	DT40 TDP1 CPT	HT1080 IDH1KD tx	ELG1 repair inh	HT1080-NT tox
O=C(COc1cccc(NC(=O)c2cccc([N+](=O)[O-])c2)c1)c1ccc(Br)cc1	?	-72	?	?	9.2µM	–
O=C1C(=O)N(C2CCN(C(=O)c3ccccc3F)CC2)CCN1Cc1ccc(F)cc1	–	·	–	·	·	·
COc1ccc(N2CC(NC(=O)COc3ccc4ccccc4c3)CC2=O)cc1 (stereo not given)	–	·	–	·	·	·
Cc1[nH]c2ccccc2c1C1N2CC3(C)CN1CC(C)(C2)C3=O (stereo not given)	–	·	–	·	·	·
COc1cc2cnc(-c3ccccc3)cc2cc1OC	?	–	18.4µM	–	?	–
Cc1cc(C(=O)CSc2n[nH]c(N)n2)c(C)n1C1CC1	21µM	–	?	–	–	–
CCCCCNC(=O)C(c1cc2ccccc2o1)n1c(=O)c(-c2cc3ccccc3[nH]2)nc2ccccc21 (stereo not given)	?	–	?	–	·	–
CC(C)/C=C1\CC/C(=C\c2cccnc2)C1=O	21µM	–	?	–	?	–
CSc1ccc(CCNC(=O)c2ccc(CS(=O)(=O)c3ccc(Br)cc3)o2)cc1	21µM	·	23µM	·	·	·
CCn1nc(NC(=O)c2ccncc2)c2cc3ccc(C)cc3nc21	–	–	–	?	?	–
CN(C)CCN(C(=O)c1ccc2ccccc2c1)c1nc2cc3c(cc2s1)OCO3	23µM	–	?	–	·	–
CC(C)(C)c1cc(C(=O)NNc2cccc(Cl)c2)n(Cc2ccccc2)n1	?	-68	?	18µM	–	21µM
Cc1cccc(S(=O)(=O)NC(=O)C2(C)CCN2C(=O)Cc2ccc(Cl)cc2Cl)c1 (stereo not given)	–	–	–	–	·	–
COc1cc(CN2CCOc3ccc(C(O)c4cccnc4)cc3C2)cc(OC)c1 (stereo not given)	–	·	–[9.04 µM]	·	·	·
COc1ccccc1CNC(=O)CCC1N=C2c3ccccc3N=C(SCC(=O)NCC3CCCO3)N2C1=O (stereo not given)	–	–	–	–	–	–
CC(C)=CCC/C(C)=C/CC/C(C)=C/CCC(=O)OC/C=C(\C)CCC=C(C)C	–	·	–	·	·	·
Cc1cccc(-c2nnc(SCC(=O)N3c4ccccc4CCc4ccccc43)n2C)c1	23µM	-56	?	–	–	–
COc1cc(CN(C(=O)COc2ccc(C)c(C)c2)c2ccccn2)cc(OC)c1OC	8.2µM	·	7.31µM	·	·	·
Cc1cccc(-n2c3nc(=O)n(C)c(=O)c-3cc3ccc(Cl)cc32)c1C	?	·	–	·	·	·
Cc1nn(-c2ccc(Cl)cc2)c(Cl)c1/C=C(\C#N)C(N)=O	?	–	?	–	?	–
Oc1cccc(CN2CCOCC2)c1O	?	–	26µM	–	·	–
COc1ccc(NC(=O)CCCc2nnc3n(CCC(C)C)c(=O)c4sccc4n23)cc1Cl	21µM	·	?	·	·	·
CC(C)CC(=O)N1CCC(N(CCc2ccccc2)Cc2ccccc2)CC1	?	–	?	–	–	–
Cc1cc(OC(=O)c2cccc(Cl)c2)c([N+](=O)[O-])c(=O)[nH]1	–	–	–	–	–	–
O=C(C[C@H]1C[C@H](C(=O)N2CCOCC2)[C@@]2(CCC3CCCC3)c3[nH]c4cc(-c5ccco5)ccc4c3CCN2C1=O)NCc1ccco1	16µM	-55	?	?	?	–
SMILES	DT40 TDP1 no CPT	IL1B secr inh	DT40 TDP1 CPT	HT1080 IDH1KD tx	ELG1 repair inh	HT1080-NT tox
COc1ccc(CCNC(=O)CCC(=O)N2CCOc3ccc(Cl)cc32)cc1OC	?	–	?	–	–	–
CN(C)C1=NC[C@H](Cc2ccccc2)N1CCCC1CCCCC1	6.51µM	?	7.31µM	?	–	–
O=C(CN1C(=O)NC(c2ccccc2)(c2ccccc2)C1=O)NCc1ccc(F)cc1	–	-55	?	–	?	–
CCOC(=O)C1=C(C)N=c2s/c(=C\c3cccn3C)c(=O)n2C1c1cccc(OC)c1OC (stereo not given)	21µM	–	?	–	?	–
CC(C)CN1C(=O)N(c2ccc(Cl)cc2)C(C)(O)CC1(C)C (stereo not given)	?	–	?	–	–	–
CCCCCCN1CCN(C2CN(Cc3cn(Cc4cc(C)cc(C)c4)nn3)S(=O)(=O)C2)CC1 (stereo not given)	16.4µM	?	?	?	·	?
Cc1ccccc1C(=O)Nc1ccc(Br)c(C)n1	9.2µM	–	?	–	?	–
COc1ccc(CNC(=S)Nc2cc(C)ccc2C)cc1	18µM	–	?	–	–	–
COc1cc(=O)n2c(c1C(=O)N(C)Cc1ccsc1)CCN(Cc1cnn(C)c1C)CC2	–	·	–	·	·	·
Cc1ccccc1C(=O)c1cccn1CC(=O)NCCN1CCN(c2cccc(C)c2C)CC1	8.2µM	?	16µM	21µM	–	23µM
COC1=CC(=O)OC(c2ccc(C#N)cc2)C1 (stereo not given)	–	–	–	–	·	–
N#Cc1ccc(CSc2nnc(-c3ccncc3)n2CCc2ccccc2)cc1	?	–	–	?	23µM	23µM
Oc1cc2cc(-c3csc(-c4ccc(F)cc4)n3)ccc2[nH]1	2.82µM	·	1.12µM	·	·	·
Cc1ccc2nc3c(cc(C#N)c(=O)n3-c3nnc(SCc4ccc(F)cc4)s3)c(=O)n2c1	–	·	–	·	·	·
Cc1ccc(COC(=O)c2[nH]c3c(c2C)C(=O)CC(c2ccc(Cl)cc2)C3)cc1 (stereo not given)	9.2µM	·	12µM	·	·	·
Cc1ccccc1OCCNC(=O)c1ccccc1Sc1ccccc1C#N	16µM	–	–	–	–	–
Cn1c(=O)c2cc(NC(=O)Cc3cccnc3)ccc2n1-c1ccc2ccccc2c1	14.6µM	–	14.6µM	18.4µM	·	?
CCc1nnc(NS(=O)(=O)c2ccc(NCc3cc(Cl)ccc3O)cc2)s1	–	–	?	–	–	–
CC1CCc2c(sc3nnn(Cc4ccccc4Cl)c(=O)c23)C1 (stereo not given)	21µM	·	?	·	·	·
CCOC(=O)c1oc2nc(CC(C)C)c3c(c2c1N)CCC3	15µM	?	?	–	–	–
COc1cc(OC)c2c(-c3cccc(-c4ccc(F)c(Cl)c4)c3)cc(=O)oc2c1	23µM	–	?	16µM	?	?
CC(=O)N1CCSc2ccc(S(=O)(=O)Nc3ccc(C)cc3)cc21	–	–	?	–	–	–
CCn1c(-c2ccccc2)c[nH]c1=S	?	–	–	–	–	–
